Measured values: PubChem BioAssay (EPA / NIEHS)
The source made the active and inactive calls. The calls were made as follows: active = hit-call score of the fitted dose curve at least 0.9, where 1 is the maximum; inactive = score below 0.9.

Columns and labels:
[1] = ATG_NFI_CIS: Attagene CIS-FACTORIAL HepG2 Assay for human Nuclear Factor I (NFI) (AID 2282989); details: HepG2 cis-regulatory reporter, NFI response element transcription; actives raise or lower the signal
In short: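 Multiplexed cis-reporter system in human HepG2 cells reports native TF activity as reporter mRNA induction 24 h post-dose. Fragments labelled with 6-FAM, HpaI-digested and resolved by capillary electrophoresis; activity fitted both directions versus DMSO.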

[2] = biological target: Myc proto-oncogene protein (Homo sapiens) (UniProt P01106); assay: ATG_Myc_CIS: Attagene CIS-FACTORIAL HepG2 Assay for human Myelocytomatosis (Myc) Proto-Oncogene Transcription Factor (AID 2282990); details: HepG2, Attagene cis-reporter transcription factor activity; actives raise or lower the signal
Myc proto-oncogene protein (Homo sapiens), sequence (P01106 whole entry, looked up): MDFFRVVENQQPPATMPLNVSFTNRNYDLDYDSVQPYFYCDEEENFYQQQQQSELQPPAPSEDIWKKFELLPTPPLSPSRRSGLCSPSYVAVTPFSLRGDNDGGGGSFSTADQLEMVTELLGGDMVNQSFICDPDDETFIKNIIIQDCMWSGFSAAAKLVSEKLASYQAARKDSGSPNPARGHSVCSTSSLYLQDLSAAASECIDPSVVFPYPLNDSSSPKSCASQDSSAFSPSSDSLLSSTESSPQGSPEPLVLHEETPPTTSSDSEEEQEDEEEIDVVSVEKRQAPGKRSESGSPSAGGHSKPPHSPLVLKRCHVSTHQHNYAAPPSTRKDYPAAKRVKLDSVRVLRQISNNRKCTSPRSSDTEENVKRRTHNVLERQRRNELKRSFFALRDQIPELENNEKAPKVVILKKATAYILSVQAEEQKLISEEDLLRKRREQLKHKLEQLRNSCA
In short: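 HepG2, transient MRTU transfection (cis promoters, endogenous TFs); 24 h dosing; TriZol RNA → oligo(dT) RT → PCR → 6-FAM primer extension → HpaI cut → CE. Bidirectional fit vs DMSO.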

[3] = ATG_NF_kB_CIS: Attagene CIS-FACTORIAL HepG2 Assay for human Nuclear Factor Kappa B (NF-kB) (AID 2282991); details: HepG2 Attagene cis-factorial NF-kB reporter mRNA; actives raise or lower the signal
In short: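 Multiplexed cis-reporter assay in transiently transfected HepG2. 24 h treatment; RNA isolated, RT-PCR, labelled fragments resolved by CE. DMSO baseline.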

[4] = ATG_NRF2_ARE_CIS: Attagene CIS-FACTORIAL HepG2 Assay for human Nuclear Factor Erythroid 2 Related Factor 2 (NFR2) response to Antioxidant Response Elements (ARE) (AID 2282992); details: HepG2 Attagene ARE/NRF2 reporter, transcription factor activity; actives raise or lower the signal;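 as to AC50: reporter mRNA level measured by RT-PCR and capillary electrophoresis fluorescence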
In short: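 Fluorescence intensity of reporter-specific cDNA fragments, separated by capillary electrophoresis, reflects mRNA induction in transfected HepG2 cells at 24 h. Activity is fitted bidirectionally, DMSO serving as baseline.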

[5] = ATG_Oct_MLP_CIS: Attagene CIS-FACTORIAL HepG2 Assay for human Octamer-Binding Transcription Factor (Oct) (AID 2282993); details: HepG2 Attagene cis-factorial Oct reporter, mRNA; actives raise or lower the signal
In short: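 After 24 h compound exposure, transfected HepG2 cells were lysed for total RNA; reporter-specific cDNA was PCR-amplified, fluorescently labelled and sized by capillary electrophoresis. Bidirectional curve fitting used DMSO as baseline.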

[6] = biological target: Cellular tumor antigen p53 (Homo sapiens) (UniProt P04637); assay: ATG_p53_CIS: Attagene CIS-FACTORIAL HepG2 Assay for human p53 Transcription Factor (AID 2282994); details: HepG2 p53 cis-element reporter, Attagene mRNA; actives raise or lower the signal
Cellular tumor antigen p53 (Homo sapiens), sequence (P04637 whole entry, looked up): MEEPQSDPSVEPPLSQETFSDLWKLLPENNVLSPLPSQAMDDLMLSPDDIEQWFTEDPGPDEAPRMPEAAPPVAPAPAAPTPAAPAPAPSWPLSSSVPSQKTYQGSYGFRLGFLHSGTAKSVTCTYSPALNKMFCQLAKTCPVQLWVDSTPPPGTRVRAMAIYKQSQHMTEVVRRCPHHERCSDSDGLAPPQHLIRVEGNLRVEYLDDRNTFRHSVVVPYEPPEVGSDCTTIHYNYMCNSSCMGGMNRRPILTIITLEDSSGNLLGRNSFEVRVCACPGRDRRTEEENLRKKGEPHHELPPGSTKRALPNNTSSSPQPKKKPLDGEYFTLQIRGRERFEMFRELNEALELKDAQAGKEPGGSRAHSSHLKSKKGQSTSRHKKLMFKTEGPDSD
In short: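 Transiently transfected HepG2 (multiple cis reporter transcription units); exposure 24 h; reporter RNA via RT-PCR, 6-FAM extension, 2 h HpaI digest at 37 C, CE detection; DMSO baseline.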

Measured: AC50

COc1ccc(CCO)cc1
not listed: [6]
inactive: all other assays above

Cc1c(C2(c3cc(Br)c(O)c(Br)c3C)OS(=O)(=O)c3ccccc32)cc(Br)c(O)c1Br
active: [4] 52.5 µM
not listed: [6]
inactive: all other assays above

COC(=O)c1ccc(C)cc1C1=NC(C)(C(C)C)C(=O)N1 (centres undefined) (tested in a mixture with another compound)
inactive: all assays above

CCc1cc(Cc2cc(CC)cc(C(C)(C)C)c2O)c(O)c(C(C)(C)C)c1
inactive: [2]
active: [1] 13.5 µM | [3] 17.4 µM | [4] 7.08 µM | [5] 16.3 µM

C=CC(=C)CCCC(C)(C)OC(C)=O
not listed: [6]
inactive: all other assays above

CCCCCCCCCCCCS(=O)(=O)Cl
not listed: [6]
inactive: all other assays above

CC(Oc1cc(Cl)ccc1Cl)C(=O)O (centres undefined)
not listed: [6]
inactive: all other assays above

CCOC(=O)CCc1ccccc1
not listed: [6]
inactive: all other assays above

CCC(C)S (centres undefined)
not listed: [6]
inactive: all other assays above

CCCCC(CC)C(=O)OC(C)C (centres undefined)
not listed: [6]
inactive: all other assays above

O=C(CS)OCCOC(=O)CS
active: [3] 43.8 µM | [4] 148 µM
inactive: [1] | [2] | [5]

N[C@@H](Cc1cc(I)c(Oc2cc(I)c(O)c(I)c2)c(I)c1)C(=O)O
active: [4] 36.5 µM
not listed: [6]
inactive: all other assays above

CC(=O)c1ccccn1
inactive: all assays above

C=CCCC(=O)/C=C/C1C(C)=CCCC1(C)C (centres undefined)
active: [4] 110 µM
inactive: all other assays above

CCCCCCCCC=CCCCCCCCC1=NCCN1CCO
inactive: [2] | [4] | [5]
active: [1] 6.21 µM | [3] 26 µM

CCC1CCCCC1
not listed: [6]
inactive: all other assays above

CCCCC1CCC(O)CC1 (centres undefined)
not listed: [6]
inactive: all other assays above

O=P(O)(O)O
not listed: [6]
inactive: all other assays above

c1ccc(CN(Cc2ccccc2)Cc2ccccc2)cc1
active: [4] 100 µM
not listed: [6]
inactive: all other assays above

CCNCCO
not listed: [6]
inactive: all other assays above

CC1(C)C(=O)N(Cl)C(=O)N1Br
not listed: [6]
inactive: all other assays above

C[C@H](CCC(=O)NCC(=O)O)[C@H]1CC[C@H]2[C@@H]3[C@H](O)C[C@@H]4C[C@H](O)CC[C@]4(C)[C@H]3C[C@H](O)[C@]12C
not listed: [6]
inactive: all other assays above

CC(=O)O[C@@H]1CC2CCC1(C)C2(C)C (some centres undefined)
not listed: [6]
inactive: all other assays above

CCCCCCCCCCCC(=O)OCC(O)CO (centres undefined)
active: [3] 100 µM | [4] 100 µM
inactive: [1] | [2] | [5]

CCN(CCC#N)c1ccc(N=Nc2ccc([N+](=O)[O-])cc2)cc1
active: [4] 64.7 µM
not listed: [6]
inactive: all other assays above

CC(C)=CCCC(C)CC(=O)O (centres undefined)
not listed: [6]
inactive: all other assays above

CN(C)c1ccncc1
not listed: [6]
inactive: all other assays above

CC1=C(Br)C(=O)C(Br)=C/C1=C(/c1ccccc1S(=O)(=O)O)c1cc(Br)c(O)c(Br)c1C
not listed: [6]
inactive: all other assays above

CCCCCCC(C)Nc1ccc(Nc2ccccc2)cc1 (centres undefined)
active: [4] 24.1 µM
not listed: [6]
inactive: all other assays above

C#CC(C)(O)CC(C)C (centres undefined)
not listed: [6]
inactive: all other assays above

Cc1c(Cl)cccc1[N+](=O)[O-]
not listed: [6]
inactive: all other assays above

C1CCOC1
inactive: all assays above

CCCCCCC(C)(C)S
not listed: [6]
inactive: all other assays above
